# The whole screen tested about 420,000 compounds, of which about 50,000 (12%) were called active. Inconclusive results (about 26%) are left out. Calls come from the whole dose curve; as a rule, active = well fitted inhibition curve with a large enough effect; inconclusive = small, poorly fitted or top-dose-only effect; inactive = flat fitted curve, though single readings scatter. Shown is part of a subset that was picked to be rich in actives. A call without a number means that no potency is given here.
# Test: qHTS for Inhibitors of human tyrosyl-DNA phosphodiesterase 1 (TDP1): qHTS in cells in presence of CPT; note: nearly all actives have a fitted effect of over 55% in size
# Details: chicken DT40 Tdp1-/-;hTDP1 cells + 20 nM CPT, ATP luminescence, 48 h; series mostly up to 46.2 µM
# Excerpt: Human tyrosyl-DNA phosphodiesterase 1 (TDP1) is a novel repair gene, and we propose to use it as a new target for anticancer drug development. TDP1 is not an essential protein, but under treatment with topoisomerase I poison (camptothecin: CPT), TDP1 works as a critical factor for cell survival. To directly identify novel TDP1 inhibitors active in a cellular environment, we have knocked-out the Tdp1 gene in chicken DT40 cells (Tdp1-/-) and generated a complemented counterpart cells that contains a stable transfection of the human TDP1 gene (Tdp1-/-;hTDP1 cells). For the primary screen, Tdp1-/-;hTDP1 cells will be exposed to small molecules in the presence or absence of CPT, and their growth kinetics will be evaluated after 48 hours by measuring ATP activity. […] The hit compounds will then be evaluated in the presence or absence of CPT using Tdp1-/- cells. […] In tertiary assays, biochemical gel-based assays will be used to assess whether the hit compounds specifically target TDP1. To this end, we have screened this cell line against the MLSMR in two primary screens. In one screen we add CPT and in the other we screen in the absence of CPT; this AID represents the screen where CPT was present. NIH Chemical Genomics Center [NCGC] NIH Molecular Libraries Probe Centers Network [MLPCN] MLPCN Grant: MH095538 Assay Submitter (PI): Yves Pommier, NCI
# DT40-hTDP1 cells with 20 nM Camptothecin (add 20 microL of 1 mM CPT stock in 1 L of cell culture medium) were dispensed at 400 cells/5microL/well in tissue culture treated 1536-well white wall/solid bottom assay plates (Greiner Bio-One North America, NC, U.S.A.) using a Multidrop Combi 8 channel dispenser (Thermo Fisher, Waltham, MA, USA). 23 nL compounds and controls were transferred using the pin tool (Kalypsys, San Diego, CA, USA) to the assay plates. The assay plates were then incubated at 37 masculineC for a minimum 48 hr. Three microL of Cell Titer Glo solution was added to the plates and incubated at RT in dark for 30 min. Luminescence was read using ViewLux (Perkin Elmer) with 1 sec exposure slow speed, high gain and 2x binning.
# Potency is the fitted concentration of half-maximal effect.
row,SMILES,Potency
1,COc1ccc(C)cc1Nc1nc2ccccc2c2nnc(C)n12,inactive
2,Cc1ccc(-c2nc(Cn3c(=O)cc(-c4ccccc4)c4c(C)nn(C)c43)c(C)o2)cc1,inactive
3,N#CC1=C(N)Oc2c(sc3ccccc23)C1c1ccco1 (configuration not stated),7.31 µM (active)
4,O=C(CCc1ccccc1)Nc1ccc(NC(=O)C2CCCCC2)nc1,inactive
5,CC1C(C)N(C(=O)CCl)c2ccccc2N1C(=O)CCl (configuration not stated),0.58 µM (active)
6,COc1ccc(CCNC(=O)C(=O)NCC2CCNCC2)cc1OC,inactive
7,Cc1ccc(C(=O)Nc2nc(-c3ccccc3)ns2)cc1,inactive
8,CC(C)(C)n1nnnc1C(c1ccc(F)cc1)N1CCN(Cc2ccc3c(c2)OCO3)CC1 (configuration not stated),inactive
9,CCCCOc1ccc(C(=O)NCC(=O)OCC(=O)c2c(N)n(C)c(=O)n(C)c2=O)cc1,inactive
10,CC(C)(C)n1nc2c(c1NC(=O)c1cc3ccccc3o1)CSC2,inactive
11,CC1=C(C)CC(C(=O)NC(C)CCc2ccccc2)C(C(=O)O)C1 (configuration not stated),inactive
12,CC1(C(=O)NCc2ccccc2)CSCC(=O)N1CCCN1CCOCC1 (configuration not stated),inactive
13,Cc1ccc(S(=O)(=O)N2[C@@H](c3ccccc3F)C(C(=O)O)=CC[C@H]2c2ccc(Cl)cc2)cc1,inactive
14,O=c1[nH]c2cc(Br)ccc2n2cccc12,inactive
15,CC(=O)N1c2ccc(S(=O)(=O)N3CCC(C(=O)NC4CCCCC4C)CC3)cc2CC1C (configuration not stated),inactive
16,CCCCn1c(SCC(=O)N2CCOCC2)nc2c1c(=O)n(C)c(=O)n2C,inactive

row,SMILES,Potency
1,Cc1nc2cnc(Nc3ccccc3)nc2n(Cc2ccc(F)cc2)c1=O,inactive
2,Cc1c(C(=O)N/N=C/c2ccccc2)[nH]c2c([N+](=O)[O-])cccc12,0.651 µM (active)
3,COc1ccccc1C1=CC(=O)CCC1,inactive
4,CCn1cc(/C=C2/SC(=S)NC2=O)c(C)n1,inactive
5,Cc1ccc(NS(=O)(=O)c2ccc(C(C)(C)C)cc2)cn1,inactive
6,CCCC1C(=O)N2C(N(C)C)=Nc3ccc(C)cc3N2C1=O (configuration not stated),inactive
7,COc1ccc(N2CCN(CCNC(=O)Nc3cc(Cl)ccc3Cl)CC2)cc1,inactive
8,O=C(Cc1ccc(S(=O)(=O)N2CCOCC2)s1)N1CCN(c2ccc(C(F)(F)F)cc2[N+](=O)[O-])CC1,14.6 µM (active)
9,CCCCN(C(=O)CCNC(=O)NC12CC3CC(CC(C3)C1)C2)c1c(N)n(CCCC)c(=O)[nH]c1=O,inactive
10,CCOc1ccccc1NC(=O)C1CCCN(S(=O)(=O)c2cn(C)cn2)C1 (configuration not stated),inactive
11,Cc1ccc(S(=O)(=O)N(Cc2nc(-c3ccc(Cl)cc3)no2)C2CCCCC2)cc1,16.4 µM (active)
12,CCCc1cc(=O)oc2c(C)c(OCC(=O)N3CCC(C(=O)O)CC3)ccc12,inactive
13,CC(C)(c1ccccc1)c1ccc(OCCN)cc1,18.4 µM (active)
14,O=C(CCc1nc2sc3c(c2c(=O)[nH]1)CCCC3)NCC(=O)Nc1ccccc1Br,inactive
15,COc1cc(C2CC(=O)Oc3cc(OC)c(OC)c(OC)c32)cc(OC)c1OC (configuration not stated),inactive
16,O=C(Oc1cccc(C(=S)N2CCOCC2)c1)c1cccc(Cl)c1,inactive
